Most compounds without a hit are left out; they make up all but 1.6% or so of the library.
Vif imaging = blocks HIV Vif function | HEK293T cells, Vif self-association by quenched fluorescence, imaging, 24 h | inhibition, % at 7.49 µM | 340,000 tested, 0.35% active | AID 602346; in the data active = inhibition above about 50%, passing the limit was not always enough
Glyco luc inh = N-linked glycosylation inhibition; D54 ERlucT glycosylation luciferase reporter, 24 h; percent of 100 nM tunicamycin response; reporter increase, % at 12.5 µM; 360,000 tested, 0.23% active; AID 588692;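 active = mean luciferase reporter signal, scaled so untreated is 0 and the glycosylation-blocking control 100, at or above a set limit in every replicate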;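 note: luciferase carries N-glycosylation sites so blocking glycosylation raises the light; 0% = median of neutral control wells and 100% = median of 100 nM tunicamycin wells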
ABCB6 inh MLPCN = inhibitors of human ABC transporter ABCB6 | 360,000 tested, 0.19% active | Q9NP58 | fluorescence ratio to DMSO, % at 10 µM | K562-ABCB6 porphyrin accumulation, flow cytometry, 1 h; hits give low values;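 active = fluorescence ratio to DMSO below 75%, the collection mean minus 3 SD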;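 note: signal is porphyrin accumulated inside mitochondria; 100% equals median channel fluorescence of DMSO control wells; lower ratio means ABCB6 inhibition with less porphyrin fluorescence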
Myeloid diff 2 = compounds promoting myeloid differentiation. calls only at 10 µM. ER-HoxA9 myeloid progenitors, lysozyme-GFP differentiation, flow cytometry. 360,000 tested, 1% active;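 active = normalized GFP-positive differentiation at or above the plate's own cutoff, the solvent-only control mean plus 3 SD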;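 note: cells exposed to compound for four days before flow analysis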
RAD54 inh = RAD54 (human) branch migration inhibition; Q92698; RAD54 Holliday junction branch migration, FAM/BHQ fluorescence; inhibition, % at 10.4 µM; 360,000 tested, 0.14% active; AID 602329;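 active = mean normalized replicate activity at least 40 and at least half of replicates scoring 40 or more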;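 note: 0% = median of neutral control wells and 100% = median of positive control wells; inhibitors cause a drop in the FAM fluorescence signal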
Myeloid diff CP1 = promotes myeloid progenitor differentiation; shares compounds with Myeloid diff 2; ER-HoxA9 myeloid progenitors, GFP/Mac1 double-positive flow; calls only; 2,300 tested, 2% active;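 active = share of green or green-and-red cells above 9 and 9% in run 1 or 4 and 3% in run 2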
GFP autofluor = flagged as fluorescent in myeloid differentiation counter-screen; shares compounds with Myeloid diff 2; ER-HoxA9 myeloid progenitors, no estrogen, GFP autofluorescence flow cytometry; vehicle wells 0%, positive control 100%; fluorescence response, % (no concentration beside the values); 2,300 tested, 7.4% active; AID 651707;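 active = over 5% cells positive for green fluorescent reporter, or over 2% positive for both it and APC stain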;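 note: range taken on the double positive population between DMSO and positive control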
An asterisk follows results filed as active; i = inactive; u = inconclusive; x = not tested or not shown; + = active, no number.

SMILES	Vif imaging	Glyco luc inh	ABCB6 inh MLPCN	Myeloid diff 2	RAD54 inh	Myeloid diff CP1	GFP autofluor
Cc1cc(C(=O)CN2C(=O)C(=O)N(Cc3ccco3)C2=O)c(C)n1CCc1ccc(F)cc1	14	8	103	i	-3	i	0
CNC[C@H]1Oc2cc(C#CCN(C)C)ccc2S(=O)(=O)N([C@@H](C)CO)C[C@@H]1C	x	x	x	x	-11	x	x
CCN1CCN(c2ccc(S(=O)(=O)N3CCCCC3)cc2NC(=O)/C=C/c2ccc(Cl)cc2)CC1	15	-7	98	+	10	i	16*
O=C(c1cccnc1)N1C[C@H]2[C@@H](c3ccccc31)[C@H](CO)N2C(=O)Nc1ccc(F)cc1	x	x	x	x	-6	x	x
O=C(Nc1cccc(F)c1)N1C[C@@H]2[C@H](c3ccccc31)[C@H](CO)N2C(=O)c1cccnc1	x	x	x	x	-5	x	x
O=C(O)c1ccc(N=C2SCC(=O)N2Cc2ccccc2)cc1	-5	0	104	i	x	x	x
CC(C)Cc1nnc(NC(=O)c2cc(S(=O)(=O)N(C)C)ccc2N2CCCC2)s1	-11	2	100	i	-4	x	x
N#CCC(CNc1ncc(C(F)(F)F)cc1Cl)OC(=O)c1cccc([N+](=O)[O-])c1 (stereo unspecified)	-5	29*	100	i	-2	i	1
Cc1ccc(S(=O)(=O)N(C)C[C@H]2Oc3ccc(NC(=O)CCN4CCOCC4)cc3C(=O)N([C@H](C)CO)C[C@@H]2C)cc1	x	x	x	x	-1	x	x
CCOc1cc(C(=O)Nc2cc(C(=O)OC)ccc2C)ccc1OCC(=O)N1CCOCC1	9	-1	98	i	-11	x	x
c1ccc(COc2ccc(-c3cc4nc(NCCCn5ccnc5)ccn4n3)cc2)cc1	-1	-8	98	i	1	i	0
C[C@@H]1CN([C@@H](C)CO)C(=O)c2cc(C3=CCCCC3)cnc2O[C@@H]1CN(C)C(=O)Nc1ccccc1	x	x	x	x	-4	x	x
O=C(C1CCCCN1S(=O)(=O)c1ccccc1)N1CCCCC1 (stereo unspecified)	-7	0	97	+	2	i	0
COc1cccc2cc(-c3nnc(SCC(=O)Nc4ccc(NC(C)=O)cc4)n3C)oc12	15	-1	99	i	9	x	x
CN1CCN(c2ccc(-c3cc(NC=O)c4ncc(-c5ccccc5)n4c3)cc2)CC1	x	-6	99	i	26	i	3
CCCCN1C[C@H](Cc2ccccc2)[C@@H](CC(=O)Nc2ccc(OC)cc2)C1=O	-1	2	100	i	x	x	x
c1ccc2c(c1)NCCS2	0	-2	133	+	x	i	0
C[C@@H]1CCCCO[C@H](CN(C)C(=O)NC2CCCCC2)[C@H](C)CN([C@H](C)CO)C(=O)c2cc(NS(C)(=O)=O)ccc2O1	x	x	x	x	0	x	x
COC(=O)c1ccc(/C=C(\C#N)c2nc3ccccc3s2)cc1	3	2	99	i	x	x	x
C[C@H]1CN([C@@H](C)CO)C(=O)c2cccc(NC(=O)c3nc4ccccc4s3)c2O[C@H]1CN(C)CC1CC1	x	x	x	x	-5	x	x
COc1ccc(CN(C(=O)CN2C(=O)COc3ccccc32)C2CCCC2)c(OC)c1	-2	-2	98	i	-13	i	0
CCCC(=O)Nc1nc2ccc(OCC)cc2s1	16	-3	95	i	-2	x	x
CCc1ccccc1NC(=O)CNCC(=O)Nc1ccccc1CC	-7	2	129	+	4	i	0
CN1C(=O)c2cc(NC(=O)c3ccc(F)c(F)c3)ccc2OC[C@H]2O[C@@H](CC(=O)N[C@@H]3CCN(Cc4ccccc4)C3)CC[C@@H]21	x	x	x	x	-4	x	x
CN1CCN(c2ccc(-c3cc(NC=O)c4ncc(-c5ccc(F)cc5)n4c3)cc2)CC1	6	-11	115	+	18	i	0
SMILES	Vif imaging	Glyco luc inh	ABCB6 inh MLPCN	Myeloid diff 2	RAD54 inh	Myeloid diff CP1	GFP autofluor
COc1ccc(C2=Nn3c([n+](C)c4ccccc43)SC2)cc1	-3	4	100	u	x	x	x
N/C(=N\OC(=O)COc1ccc(Br)cc1)c1ccncc1	x	-2	98	i	x	x	x
C[C@@H]1CN([C@H](C)CO)C(=O)c2cc(NS(=O)(=O)c3cn(C)cn3)ccc2O[C@@H](C)CCCCO[C@@H]1CN(C)S(=O)(=O)c1ccc(F)cc1	x	x	x	x	2	x	x
CC(=O)N[C@H]1C=C[C@H](CC(=O)NCc2ccc(Cl)cc2)O[C@H]1CO	x	x	x	x	-1	x	x
Cc1cc2c3c(c1C)C1(C(=O)N3C(C)(C)CC2C)C(C#N)=C(N)Oc2n[nH]c(C)c21 (stereo unspecified)	-4	-5	91	+	7	i	0
C=CCn1c(=S)[nH]c2ccc(Br)cc2c1=O	15	1	95	i	8	x	x
COc1ccccc1S(=O)(=O)N[C@H]1CC[C@H](CCNC(=O)C2CCC2)O[C@@H]1CO	x	x	x	x	5	x	x
CC(C)NC(=O)N(C)C[C@@H]1OCCCC[C@@H](C)Oc2ccc(NS(C)(=O)=O)cc2C(=O)N([C@H](C)CO)C[C@H]1C	x	x	x	x	-10	x	x
CCOc1ccc(C(=O)Nc2cccc(-c3nc4cccnc4o3)c2)cc1Cl	13	0	92	+	3	i	0
COCCNC(=O)c1c(N)n(CCC2=CCCCC2)c2nc3ccccc3nc12	-29	3	104	i	-6	i	0
Fc1ccc(-c2nnn3c2nc(NCc2ccccc2)c2ccccc23)cc1	-3	7	96	i	8	x	x
CCC(CC)C(=O)N1CCN(Cc2ccc3c(c2)OCO3)CC1	2	-2	97	i	1	i	2
C[C@H](CO)N1C[C@H](C)[C@@H](CN(C)C(=O)C2CCC2)Oc2cc(C#Cc3ccncc3)ccc2S1(=O)=O	x	x	x	x	-1	x	x
Cc1cccc(/C=C/c2onc(C)c2S(=O)(=O)N2CCC(C(=O)NC(C)(C)C)CC2)c1	4	-2	102	i	-1	x	x
COC(=O)C[C@H]1C[C@@H]2c3cc(NC(=O)c4cccnc4)ccc3O[C@@H]2[C@H](CO)O1	x	x	x	x	7	x	x
Cc1ccc(S(=O)(=O)Nc2cccc3c2O[C@@H](CN(C)S(=O)(=O)c2ccc(F)cc2)[C@@H](C)CN([C@H](C)CO)C3=O)cc1	x	x	x	x	-3	x	x
O=C(COc1coc(CN2CCCc3ccccc32)cc1=O)Nc1ccc([N+](=O)[O-])cc1	-9	0	693	+	6	i	0
